Results published in paper PMC8384837, “Expanding the binding specificity for RNA recognition by a PUF domain”.

Columns and labels:
Assay in all cases: yeast three-hybrid, YBZ-1, SC-Leu-His + 0.5 mM 3-AT, 4 days
Settings in all cases: tags: N-Gal4 AD-HA kept; label: inside an RPR1-promoter hybrid RNA with tandem MS2 sites; ssRNA
[1] = target: PUM1 PUF domain R3-RCD (Homo sapiens, UniProt Q14671 828-1176, C935R;R936C;Q939D)
Summary of the method: (§1)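 Pumilio-1 PUF domain libraries, randomized at the three base-contacting residues of each repeat, were co-expressed with matching RNA elements from a centromeric plasmid in strain YBZ-1, which carries a LexA–MS2 coat fusion and a HIS3 reporter. Transformants grew for four days on SC-Leu (input) or on SC-Leu-His + 0.5 mM 3-AT (selection), and the repeat regions were PCR-amplified and Illumina-sequenced. The interaction score is the log change in variant frequency from input to selection. That logarithm is base 2, with a pseudocount of 1 where a variant was absent.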

[2] = target: PUM1 PUF domain R3-VRS (Homo sapiens, UniProt Q14671 828-1176, C935V;Q939S)
Summary of the method: as §1

[3] = target: PUM1 PUF domain R4-FNI (Homo sapiens, UniProt Q14671 828-1176, N971F;H972N;Q975I)
Summary of the method: as §1

[4] = target: PUM1 PUF domain R4-MFN (Homo sapiens, UniProt Q14671 828-1176, N971M;H972F;Q975N)
Summary of the method: as §1

[5] = target: T1, PUM1 PUF domain R6-IWK (Homo sapiens, UniProt Q14671 828-1176, N1043I;Y1044W;Q1047K)
T1 sequence: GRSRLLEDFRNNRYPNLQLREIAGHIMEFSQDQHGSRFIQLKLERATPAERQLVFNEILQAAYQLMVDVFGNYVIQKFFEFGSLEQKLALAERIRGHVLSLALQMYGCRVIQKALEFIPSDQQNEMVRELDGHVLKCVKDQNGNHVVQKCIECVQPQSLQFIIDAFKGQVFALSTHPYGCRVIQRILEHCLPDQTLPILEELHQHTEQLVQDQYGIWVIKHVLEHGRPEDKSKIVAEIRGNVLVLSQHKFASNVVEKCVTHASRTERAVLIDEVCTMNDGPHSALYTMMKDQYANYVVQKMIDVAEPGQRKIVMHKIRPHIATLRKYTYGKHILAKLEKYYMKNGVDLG
Summary of the method: as §1

[6] = target: PUM1 PUF domain R7-TVV (Homo sapiens, UniProt Q14671 828-1176, S1079T;N1080V;E1083V)
Summary of the method: as §1

[7] = target: PUM1 PUF domain R1-GYK (Homo sapiens, UniProt Q14671 828-1176, S863G;R864Y;Q867K)
Summary of the method: as §1

[8] = target: PUM1 PUF domain R1-RLV (Homo sapiens, UniProt Q14671 828-1176, S863R;R864L;Q867V)
Summary of the method: as §1

[9] = target: PUM1 PUF domain R5-NVA (Homo sapiens, UniProt Q14671 828-1176, C1007N;R1008V;Q1011A)
Summary of the method: as §1

GGCUAGAACUAGUGGAUCCCCCGGCGCCCGGCGGCUCGAGCCCGGGUAAGUGUAAGUAGUCUGCAUGCCGCCGGGCGCCAUGCCUGCAGGUCGACUCUAGAAAACAUG
binding signal [1]: 2.53 log2 enrichment (interaction score) | binding signal [2]: 0.45 log2 enrichment (interaction score)

GGCUAGAACUAGUGGAUCCCCCGGCGCCCGGCGGCUCGAGCCCGGGUAAGUGUAAUUAGUCUGCAUGCCGCCGGGCGCCAUGCCUGCAGGUCGACUCUAGAAAACAUG
binding signal [1]: 3.1 log2 enrichment (interaction score)

GGCUAGAACUAGUGGAUCCCCCGGCGCCCGGCGGCUCGAGCCCGGGUAAGUGUAUAUAGUCUGCAUGCCGCCGGGCGCCAUGCCUGCAGGUCGACUCUAGAAAACAUG
binding signal [3]: 2.63 log2 enrichment (interaction score)

GGCUAGAACUAGUGGAUCCCCCGGCGCCCGGCGGCUCGAGCCCGGGUAAGUGUAAAUAGUCUGCAUGCCGCCGGGCGCCAUGCCUGCAGGUCGACUCUAGAAAACAUG
binding signal [4]: 2.97 log2 enrichment (interaction score) | binding signal [2]: 3.88 log2 enrichment (interaction score) | binding signal [5]: 2.18 log2 enrichment (interaction score)

GGCUAGAACUAGUGGAUCCCCCGGCGCCCGGCGGCUCGAGCCCGGGUAAGUUUAAAUAGUCUGCAUGCCGCCGGGCGCCAUGCCUGCAGGUCGACUCUAGAAAACAUG
binding signal [6]: 3.71 log2 enrichment (interaction score)

GGCUAGAACUAGUGGAUCCCCCGGCGCCCGGCGGCUCGAGCCCGGGUAAGUGUAAAUCGUCUGCAUGCCGCCGGGCGCCAUGCCUGCAGGUCGACUCUAGAAAACAUG
binding signal [7]: 5.06 log2 enrichment (interaction score) | binding signal [8]: 2.36 log2 enrichment (interaction score)

GGCUAGAACUAGUGGAUCCCCCGGCGCCCGGCGGCUCGAGCCCGGGUAAGUGUAAAUGGUCUGCAUGCCGCCGGGCGCCAUGCCUGCAGGUCGACUCUAGAAAACAUG
binding signal [7]: 0.96 log2 enrichment (interaction score)

GGCUAGAACUAGUGGAUCCCCCGGCGCCCGGCGGCUCGAGCCCGGGUAAGUGAAAAUAGUCUGCAUGCCGCCGGGCGCCAUGCCUGCAGGUCGACUCUAGAAAACAUG
binding signal [5]: 5.15 log2 enrichment (interaction score)

GGCUAGAACUAGUGGAUCCCCCGGCGCCCGGCGGCUCGAGCCCGGGUAAGUGUAAAUUGUCUGCAUGCCGCCGGGCGCCAUGCCUGCAGGUCGACUCUAGAAAACAUG
binding signal [8]: 2.9 log2 enrichment (interaction score)

GGCUAGAACUAGUGGAUCCCCCGGCGCCCGGCGGCUCGAGCCCGGGUAAGUGUUAAUAGUCUGCAUGCCGCCGGGCGCCAUGCCUGCAGGUCGACUCUAGAAAACAUG
binding signal [9]: 3.11 log2 enrichment (interaction score)
